Screening data as filed in PubChem.
Shown are actives, neighbours in structure and some others; about 7.7% of the full set was active somewhere.
FMDV inh – High Throughput Screening for Foot and Mouth Disease Virus Antivirals; FMDV antiviral cell-based qHTS; Potency, µM (highest dose often 57.9 µM), without a hit: top-dose activity change, negative = inhibition, usual class: inhibitors; 1.2% of 410,000 active; AID 1159524, 2015; calls by dose curve; tested in HEK293T cells; note: read-out not given here; potency is the fitted concentration of half-maximal effect; nearly all actives have a fitted effect of over 45% in size
Sm TGR block – qHTS Assay for the Inhibitors of Schistosoma Mansoni Peroxiredoxins. Schistosoma mansoni thioredoxin glutathione reductase (TGR), Q962Y6. purified TGR, DTNB reduction, TNB absorbance 405 nm. Potency, µM (series often up to 114 µM), without a hit: at the highest dose activity change, negative = inhibition, usual class: inhibitors. 3% of 360,000 active; note: potency is the fitted concentration of half-maximal effect; nearly all actives have a fitted effect of over 60% in size
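TGR 20 nM + NADPH 100 uM (dispensed conc.), cpd preinc 15 min RT; start with NADPH (500 uM addition) then DTNB (15 mM addition). Kinetic TNB absorbance, 405 nm filter. Four-parameter Hill fit across titration.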
Tb PYK inh – qHTS of Trypanosoma Brucei Inhibitors | Potency, µM (highest dose often 76.8 µM), without a hit: top-dose activity, negative = inhibition, hits mostly inhibitors | 0.12% of 410,000 active | TbPYK enzyme, Kinase-Glo Plus ATP luminescence, 45 min | pyruvate kinase (Trypanosoma brucei), Q57TT1; note: potency is the fitted concentration of half-maximal effect; nearly all actives have a fitted effect of over 50% in size
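Readout: single end-point luminescence (Kinase-Glo Plus, 10 min). Reaction conditions were TbPYK/substrate plus 130 uM ADP, 45 min at RT, pH 7.2 TEA buffer. No-enzyme wells served as controls, and data were normalized before concentration-response fitting.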
RE007 growth inh – qHTS Assay for Inhibitors of the HIV-1 protein Vpr; S. pombe RE007 Vpr strain, BacTiter-Glo ATP luminescence, 24 h; Potency, µM (doses to about 92.2 µM), without a hit: at the highest dose activity change, negative = less growth, actives largely listed as inhibitors; 0.21% of 360,000 active; active = well fitted falling curve with a large enough effect; inconclusive = small, poorly fitted or top-dose-only effect; inactive = no such curve, though single readings can be large or run the other way; note: potency is the fitted concentration of half-maximal effect; nearly all actives have a fitted effect of over 50% in size
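Fission yeast RE007 carrying one integrated HIV-1 vpr copy, seeded at OD 0.01 in PMG+AL medium with 23 nL pinned compound. Grown 24 h at 30 degrees; viability read by BacTiter-Glo luminescence after 5 min.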
HCMV antiviral – qHTS Assay for inhibitors of the human cytomegalovirus (HCMV). activity change, negative = inhibition, % at 57.5 µM. 4.5% of 410,000 active. HFF cells, HCMV-luciferase reporter, 72 h; stronger effect = lower value. AID 1259415, 2018; in the data active = activity change below about -60%; inconclusive = no clear call, values can overlap the other calls; inactive = above about -39%
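Inhibition of viral replication was scored as loss of reporter luminescence in HFFs infected with HCMV-luciferase (MOI 1 PFU/cell) for 72 h; compounds tested at 2 doses, normalized to buffer and Salinomycin controls.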
Giardia FBPA inh – qHTS Assay for Inhibitors of Fructose-1,6-bisphosphate Aldolase from Giardia Lamblia; 0.71% of 290,000 active; purified Giardia FBPA; AID 2451, 2010; Potency, µM (series often up to 59.6 µM), for inactives: at the highest dose activity, negative = inhibition, actives largely listed as inhibitors; A8B2U2; note: potency is the fitted concentration of half-maximal effect; nearly all actives have a fitted effect of over 55% in size
Target sequence (A8B2U2 whole entry, looked up): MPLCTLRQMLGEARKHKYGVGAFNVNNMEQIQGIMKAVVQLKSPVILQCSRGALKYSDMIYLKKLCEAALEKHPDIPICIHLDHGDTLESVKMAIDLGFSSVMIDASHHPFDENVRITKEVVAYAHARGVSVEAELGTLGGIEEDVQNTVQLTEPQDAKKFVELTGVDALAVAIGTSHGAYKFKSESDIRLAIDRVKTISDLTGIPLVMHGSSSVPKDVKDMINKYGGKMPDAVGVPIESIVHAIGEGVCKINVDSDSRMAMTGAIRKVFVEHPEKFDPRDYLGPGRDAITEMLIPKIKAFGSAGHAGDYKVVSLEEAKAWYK
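40 nM FBPA preincubated 10 min at RT with compound (up to 57.5 uM final), then substrate plus GAPDH/TPI/NAD/arsenate coupling and diaphorase/resazurin added. Fluorescence read after 20 min at RT, 525/598 nm.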
Numbers without * were called inactive; u = inconclusive; x = no result given; ! = a repeat was not active; [ ] = remark or other dose. Unless noted, calls come from the whole dose curve; as a rule, active = well fitted curve in the direction sought with a large enough effect; inconclusive = small, poorly fitted or top-dose-only effect, or another doubt; inactive = no such curve, though single readings can be large; an effect the other way counts as inactive or inconclusive. % is set by controls: 0 for no effect and ±100 for the full control effect.

SMILES	FMDV inh	Sm TGR block	Tb PYK inh	RE007 growth inh	HCMV antiviral	Giardia FBPA inh
COC(=O)c1[nH]c2ccccc2c1NC(=O)CN1CCN(c2cccc(Cl)c2)CC1	14µM*	-2%	2%	0%	u	-2%
C/C=C/C=C/C(=O)[C@@H]1[C@@H]([C@]2(C)OC(=O)C(C)=C2O)[C@H]2/C(=C(O)/C=C/C=C/C)C(=O)[C@]1(C)C(=O)C2(C)O (stereo not given in full)	-11%	10µM*	-22%	9%	-3	-26%
Cc1nnc(-n2cccc2)s1	x	x	x	x	-40	x
CCOC(=O)C(=Cc1cn(C)c2ccc(S(=O)(=O)N(C)C)cc12)C(=O)OCC	32µM*	-5%	-2%	4%	24	-4%
CCCN1CCC(=O)N([C@H](CSc2ccc(C)cc2)c2ccccc2)CC1	32%	45µM*	1%	-16%	47	-1%
Cc1ccc2c(=O)cc(C(=O)Nc3nc4ccc(Cl)cc4s3)oc2c1C	-6%	-10%	3%	x	12	x
CN1c2ccccc2[C@]23CCN(S(=O)(=O)C(F)(F)F)C2=Cc2ccccc2[C@H]13	x	x	x	x	4	x
CCc1ccc(C2=CC(c3cccc(C)c3)n3c(nc4ccccc43)N2)cc1 (stereo not given)	-59%	-17%	2%	x	-17	x
CCC1C(=O)NCCN1Cc1ccc2c(c1)CN(Cc1cc(OC)ccc1OC)CCO2 (stereo not given)	-14%	x	x	x	x	x
C=CCNc1ccc2c(c1)OC[C@H](Cc1ccccc1)NS2(=O)=O	x	x	x	x	-22	x
COc1ccc(CN2CCN(S(=O)(=O)c3ccc(NC(C)=O)cc3)CC2)cc1OC	x	4%	6%	0%	u	-29%
c1cncc(-c2nc3ccccc3[nH]2)c1	17%	6%	5%	4%	6	-25%
COCCCNC(=O)C[C@@H]1C[C@@]2(C(=O)OC)CC(C)(C)CC=C2N(Cc2ccc3c(c2)OCO3)C1=O	1%	x	x	0%	-62*	x
COc1cc(/C=C2\SC(=S)N(CCC(=O)Nc3ccccc3)C2=O)cc(OC)c1OC	-29%	3%	0%	1%	-18	9%
COC(=O)c1ccc(OCC(=O)c2ccc(O)cc2O)cc1	-7%	5%	-4%	-5%	-61*	10%
Cc1ccc(Cn2cc(S(=O)(=O)c3cccc(C)c3)c(=O)c3cc(F)c(N4CCOCC4)cc32)cc1	25%	1%	0%	x	-27	x
Cc1ccc(S(=O)(=O)C(CNC(=O)C(=O)NCc2ccccc2C)c2cccs2)cc1 (stereo not given)	u	u	-4%	x	-20	x
O=C(CSc1nc2ncccc2o1)Nc1ccc(Cl)cc1F	15%	-7%	-1%	x	64	x
CCc1ccc(Nc2n[n+](-c3ccccc3)c(-c3ccc(OCc4ccccc4)cc3)s2)cc1	-1%	-25%	-7%	-3%	-96*	u
Cc1cc(C)cc(NC(=O)COCc2cc(-c3ccc4c(c3)OCO4)on2)c1	-15%	4%	2%	x	9	x
Cc1ccccc1CN(CC(=O)Nc1cccc([N+](=O)[O-])c1)S(=O)(=O)c1ccc(Cl)cc1	40µM*	8%	-3%	-5%	-37	-17%
CC(=O)OC[C@@]1(O)C[C@@]23CC[C@@H]4c5ccoc5CC[C@@]4(C)[C@@H]2CCC1C3	0%	x	x	x	x	6%
CC(C)(C)C(=O)Nc1cccc(C(=O)OCc2cc(=O)n3nc(C4CC4)sc3n2)c1	u	2%	-3%	x	14	x
Cc1ccc(-c2ccc(CCC(=O)O)n2-c2ccc(O)cc2)cc1	-10%	25µM*	-15%	-6%	-7	13%
O=C(Nc1cccc(C(=O)O)c1)/C(=C\c1ccco1)NC(=O)c1ccc(Br)o1	u	50µM*	u	2%	-9	-5%
SMILES	FMDV inh	Sm TGR block	Tb PYK inh	RE007 growth inh	HCMV antiviral	Giardia FBPA inh
Nc1nc(CCl)nc(N(c2ccccc2)c2ccccc2)n1	32µM*	11µM*	-6%	2%	-98*	8%
O=C(C1CCCO1)N1CCN(c2ccccn2)CC1 (stereo not given)	-10%	x	1%	-3%	18	5%
Cc1nnsc1C(=O)NC1CCCc2c1cnn2-c1ccccc1F (stereo not given)	u	-25%	3%	0%	-87*	x
O=C(CN(Cc1ccco1)S(=O)(=O)c1cccs1)Nc1ccccc1C(F)(F)F	-4%	20µM*	-12%	4%	-11	-2%
Cc1[nH]c2ccc(O)cc2c1CCN	-17%	40µM*	-4%	8%[18.4 µM]	-5	3.5µM*
O=C(NC(=S)NCc1ccccc1)c1ccccc1	35%	x	-3%	-27%	-15	0%
Cc1ccc(-n2ncc3c(N4CCCCCC4)ncnc32)cc1	20µM*	2%	-13%	x	-99*	x
CCCn1nc(NC(=O)c2ccco2)c2cc3ccc(C)cc3nc21	-6%	u	-1%	-9%	-31	0%
CCc1ccc(NC(=O)C2=CC(c3cccs3)=NS(=O)(=O)N2C)cc1	-17%	0%	-1%	-10%	-75*!	1%
COc1ccc2c(c1)[C@@H](NS(C)(=O)=O)[C@H](C)[C@@H](c1ccccc1)N2Cc1cccc(F)c1	x	x	x	x	-9	x
O=C(Nc1cccc(S(=O)(=O)N2CCCCCC2)c1)c1ccc2c(c1)OCO2	-2%	5%	16%	1%	-62*	-14%
CC(C)OP(=O)(OC(C)C)C(Nc1cccc(C(=O)O)c1)c1ccccc1 (stereo not given)	8.9µM*	17%	3%	7%	-28	14%
CCc1ccccc1NC(=O)c1cnc2sc(N3CCOCC3)nn2c1=O	-29%	12%	-6%	x	2	x
C/C(=N\NC(=S)Nc1cc(S(=O)(=O)N2CCOCC2)ccc1Cl)c1ccc(N2CCOCC2)cc1	-7%	26%	-9%	-3%	-18	10%
CCSC1=NC(C)(C)C=C(/C=C/c2ccc(Cl)cc2Cl)N1	u	18µM*	-7%	-15%	8	-12%
Cc1nc(SCC(=O)Nc2nc3ccccc3s2)c(C#N)c(C)c1C	0.1µM*	-22%	u	11%	-94*	-3%
